Tests used:
[1] = test system: H1975; assay: area under confluence curve of osimertinib + compound combination regimen (DTP regrowth); compare to osimertinib-only DTP control AUC of the same experiment (AUC (confluence x time, arbitrary))
Summary of the method: (§1)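 The area under the IncuCyte confluence–time curve, calculated in Prism and taken as the median of triplicates where available, is the value reported. It was measured in EGFR-mutant NSCLC lines that received the EGFR inhibitor either alone, followed by a test compound, or together with a fixed-dose test compound until the persister stage (10–21 days) and then drug-free medium. Medium was refreshed every 3–4 days until the inhibitor-only wells were confluent again.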

[2] = test system: HCC2279; assay: as above
Summary of the method: as §1

[3] = test system: HCC2935; assay: as above
Summary of the method: as §1

[4] = test system: HCC4006; assay: as above
Summary of the method: as §1

[5] = test system: HCC827; assay: as above
Summary of the method: as §1

[6] = test system: II-18; assay: as above
Summary of the method: as §1

[7] = test system: H1975; assay: area under confluence curve of compound monotherapy; compare to DMSO control AUC of the same experiment (AUC (confluence x time, arbitrary)); details: 300 nM
Summary of the method: (§2)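 EGFR-mutant adenocarcinoma lines (RPMI 1640, 10% FBS, 37 °C, 5% CO2) were seeded at 20,000–30,000 cells/well in 48-well plates and next day given test compound alone at one dose (highest with <50% parental inhibition, or 1 uM), refreshed after PBS washes every 3–4 days, then drug-free from DTP stage (10–21 days). IncuCyte confluence was tracked until EGFR-inhibitor-only wells regrew. Area under the confluence curve came from Prism (median of triplicates where run), beside same-experiment vehicle AUC.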

[8] = test system: HCC2279; assay: as above; details: 300 nM
Summary of the method: as §2

[9] = test system: HCC2935; assay: as above; details: 300 nM
Summary of the method: as §2

[10] = test system: HCC4006; assay: as above; details: DMSO control AUC in same experiment: 10921
Summary of the method: as §2

[11] = test system: HCC827; assay: as above; details: 300 nM
Summary of the method: as §2

[12] = test system: II-18; assay: as above
Summary of the method: as §2

C[C@@H](Nc1cc(F)cc(F)c1)c1cc(C(=O)N(C)C)cc2c(=O)cc(N3CCOCC3)oc12 + C=CC(=O)Nc1cc(Nc2nccc(-c3cn(C)c4ccccc34)n2)c(OC)cc1N(C)CCN(C)C [osimertinib]
area under confluence curve ([1]; test compound dose 1000 nM, dosing schedule: sequential, osimertinib-only DTP control AUC in same experiment: 15943, DMSO control AUC in same experiment: 20657): 8220
area under confluence curve ([1]; test compound dose 1000 nM, dosing schedule: upfront, osimertinib-only DTP control AUC in same experiment: 27804, DMSO control AUC in same experiment: 20657): 13700
area under confluence curve ([2]; test compound dose 1000 nM, dosing schedule: sequential, osimertinib-only DTP control AUC in same experiment: 21824, DMSO control AUC in same experiment: 29252): 8080
area under confluence curve ([2]; test compound dose 1000 nM, dosing schedule: upfront, osimertinib-only DTP control AUC in same experiment: 43517, DMSO control AUC in same experiment: 29252): 21600
area under confluence curve ([3]; test compound dose 1000 nM, dosing schedule: sequential, osimertinib-only DTP control AUC in same experiment: 6271, DMSO control AUC in same experiment: 13875): 5860
area under confluence curve ([3]; test compound dose 1000 nM, dosing schedule: upfront, osimertinib-only DTP control AUC in same experiment: 10360, DMSO control AUC in same experiment: 13875): 5800
area under confluence curve ([4]; test compound dose 1000 nM, dosing schedule: sequential, osimertinib-only DTP control AUC in same experiment: 19238, DMSO control AUC in same experiment: 16638): 10300
area under confluence curve ([4]; test compound dose 1000 nM, dosing schedule: upfront, osimertinib-only DTP control AUC in same experiment: 21234, DMSO control AUC in same experiment: 16638): 5440
area under confluence curve ([5]; test compound dose 1000 nM, dosing schedule: sequential, osimertinib-only DTP control AUC in same experiment: 8266, DMSO control AUC in same experiment: 27404): 3540
area under confluence curve ([5]; test compound dose 1000 nM, dosing schedule: upfront, osimertinib-only DTP control AUC in same experiment: 13929, DMSO control AUC in same experiment: 27404): 3910
area under confluence curve ([6]; test compound dose 1000 nM, dosing schedule: sequential, osimertinib-only DTP control AUC in same experiment: 21014, DMSO control AUC in same experiment: 18482): 12100
area under confluence curve ([6]; test compound dose 1000 nM, dosing schedule: upfront, osimertinib-only DTP control AUC in same experiment: 27084, DMSO control AUC in same experiment: 18482): 10200

O=C(NC[C@H](O)CN1CCc2ccccc2C1)c1ccnc(NC2CCC2)c1
area under confluence curve ([7]; DMSO control AUC in same experiment: 20657): 20400
area under confluence curve ([8]; DMSO control AUC in same experiment: 40085): 25900
area under confluence curve ([9]; DMSO control AUC in same experiment: 15413): 16200
area under confluence curve ([10]; 300 nM): 8430
area under confluence curve ([11]; DMSO control AUC in same experiment: 43928): 45500
area under confluence curve ([12]; 300 nM, DMSO control AUC in same experiment: 7080): 8360

COc1nnc2ccc(N3CCC(c4ccc(OCCN5CCN(C)C(=O)[C@H]5C)cc4)CC3)nn12
area under confluence curve ([7]; DMSO control AUC in same experiment: 14522): 6020
area under confluence curve ([8]; DMSO control AUC in same experiment: 27284): 21500
area under confluence curve ([9]; DMSO control AUC in same experiment: 11459): 13000
area under confluence curve ([10]; 30 nM): 6660
area under confluence curve ([11]; DMSO control AUC in same experiment: 48895): 42000
area under confluence curve ([12]; 30 nM, DMSO control AUC in same experiment: 18996): 14400

COC(=O)c1ccc([C@H]2c3[nH]c4ccccc4c3C[C@H](C(=O)OC)N2C(=O)CCl)cc1 + C=CC(=O)Nc1cc(Nc2nccc(-c3cn(C)c4ccccc34)n2)c(OC)cc1N(C)CCN(C)C [osimertinib]
area under confluence curve ([1]; test compound dose 100 nM, dosing schedule: sequential, osimertinib-only DTP control AUC in same experiment: 9919, DMSO control AUC in same experiment: 26010): 7660
area under confluence curve ([1]; test compound dose 100 nM, dosing schedule: upfront, osimertinib-only DTP control AUC in same experiment: 15327, DMSO control AUC in same experiment: 26010): 13400
area under confluence curve ([2]; test compound dose 100 nM, dosing schedule: sequential, osimertinib-only DTP control AUC in same experiment: 11520, DMSO control AUC in same experiment: 9426): 13900
area under confluence curve ([2]; test compound dose 100 nM, dosing schedule: upfront, osimertinib-only DTP control AUC in same experiment: 21942, DMSO control AUC in same experiment: 9426): 20100
area under confluence curve ([3]; test compound dose 100 nM, dosing schedule: sequential, osimertinib-only DTP control AUC in same experiment: 9121, DMSO control AUC in same experiment: 11459): 5900
area under confluence curve ([3]; test compound dose 100 nM, dosing schedule: upfront, osimertinib-only DTP control AUC in same experiment: 12748, DMSO control AUC in same experiment: 11459): 6780
area under confluence curve ([4]; test compound dose 100 nM, dosing schedule: sequential, osimertinib-only DTP control AUC in same experiment: 19238, DMSO control AUC in same experiment: 16638): 19000
area under confluence curve ([4]; test compound dose 100 nM, dosing schedule: upfront, osimertinib-only DTP control AUC in same experiment: 21234, DMSO control AUC in same experiment: 16638): 21000
area under confluence curve ([5]; test compound dose 100 nM, dosing schedule: sequential, osimertinib-only DTP control AUC in same experiment: 25096, DMSO control AUC in same experiment: 35394): 6740
area under confluence curve ([5]; test compound dose 100 nM, dosing schedule: upfront, osimertinib-only DTP control AUC in same experiment: 27382, DMSO control AUC in same experiment: 35394): 27100
area under confluence curve ([6]; test compound dose 100 nM, dosing schedule: sequential, osimertinib-only DTP control AUC in same experiment: 3520, DMSO control AUC in same experiment: 13556): 183
area under confluence curve ([6]; test compound dose 100 nM, dosing schedule: upfront, osimertinib-only DTP control AUC in same experiment: 6532, DMSO control AUC in same experiment: 13556): 1800

Cc1nc(N2CCC3(CC2)CO[C@@H](C)[C@H]3N)c(CO)nc1-c1cccc(Cl)c1Cl + C=CC(=O)Nc1cc(Nc2nccc(-c3cn(C)c4ccccc34)n2)c(OC)cc1N(C)CCN(C)C [osimertinib]
area under confluence curve ([1]; test compound dose 1000 nM, dosing schedule: sequential, osimertinib-only DTP control AUC in same experiment: 22968, DMSO control AUC in same experiment: 15857): 15500
area under confluence curve ([1]; test compound dose 1000 nM, dosing schedule: upfront, osimertinib-only DTP control AUC in same experiment: 27164, DMSO control AUC in same experiment: 15857): 17800
area under confluence curve ([2]; test compound dose 1000 nM, dosing schedule: sequential, osimertinib-only DTP control AUC in same experiment: 26096, DMSO control AUC in same experiment: 14404): 16900
area under confluence curve ([2]; test compound dose 1000 nM, dosing schedule: upfront, osimertinib-only DTP control AUC in same experiment: 33120, DMSO control AUC in same experiment: 14404): 21000
area under confluence curve ([3]; test compound dose 1000 nM, dosing schedule: sequential, osimertinib-only DTP control AUC in same experiment: 22314, DMSO control AUC in same experiment: 19215): 19500
area under confluence curve ([3]; test compound dose 1000 nM, dosing schedule: upfront, osimertinib-only DTP control AUC in same experiment: 29846, DMSO control AUC in same experiment: 19215): 27200
area under confluence curve ([4]; test compound dose 1000 nM, dosing schedule: sequential, osimertinib-only DTP control AUC in same experiment: 12791, DMSO control AUC in same experiment: 18415): 9900
area under confluence curve ([4]; test compound dose 1000 nM, dosing schedule: upfront, osimertinib-only DTP control AUC in same experiment: 17269, DMSO control AUC in same experiment: 18415): 14300
area under confluence curve ([5]; test compound dose 1000 nM, dosing schedule: sequential, osimertinib-only DTP control AUC in same experiment: 15330, DMSO control AUC in same experiment: 21320): 6150
area under confluence curve ([5]; test compound dose 1000 nM, dosing schedule: upfront, osimertinib-only DTP control AUC in same experiment: 20798, DMSO control AUC in same experiment: 21320): 13400
area under confluence curve ([6]; test compound dose 1000 nM, dosing schedule: sequential, osimertinib-only DTP control AUC in same experiment: 8624, DMSO control AUC in same experiment: 11834): 2640
area under confluence curve ([6]; test compound dose 1000 nM, dosing schedule: upfront, osimertinib-only DTP control AUC in same experiment: 10856, DMSO control AUC in same experiment: 11834): 3200
